For eight compounds, growth results are on record in PubChem BioAssay (NCI).

The panel holds about 83,000 compounds, 20% with a hit somewhere; the sample as a whole holds those more often.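 Single-concentration screen, 48 h exposure, 96-well plates. Endpoint: percent growth. Below 10 = active.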 Values without a mark were called inactive. The source made the active and inactive calls.

What all share (test): NCI-60 one-dose screen, 48 h (100 = growth as untreated, 0 = no growth, -100 = all killed)
What all share (conditions): 10 µM unless noted

The test system of experiment [1] is SK-MEL-2 melanoma.
Experiment [2] deals with EKVX NSCLC.
In experiment [3] the test system is SN12C renal.
The subject of experiment [4] is UO-31 renal.
Experiment [5] has as its system TK-10 renal.
In experiment [6] the test system is ACHN renal.
Experiment [7] has as its system CAKI-1 renal.
The test system of experiment [8] is A498 renal.
Experiment [9] has as its system CCRF-CEM leukemia.
In experiment [10] the test system is RPMI-8226 leukemia.
Experiment [11] has as its system OVCAR-8 ovarian.
Experiment [12] has as its system OVCAR-5 ovarian.
The test system of experiment [13] is OVCAR-4 ovarian.
Experiment [14] relates to SK-OV-3 ovarian.
The subject of experiment [15] is IGROV1 ovarian.
The subject of experiment [16] is OVCAR-3 ovarian.
Experiment [17] has as its system HS 578T breast.
Experiment [18] has as its system NCI/ADR-RES ovarian.
Experiment [19] has as its system SR leukemia.
The subject of experiment [20] is MOLT-4 leukemia.

For `COc1ccc(-n2ncn(CCCCCCn3cnn(-c4ccc(OC)cc4)c3=O)c2=O)cc1`, the growth was 89.5% in [1]; 85.8% in [2]; 90.6% in experiment [3]; 72.5% in experiment [4]; 118% in experiment [5]; 87.5% in experiment [6]. In addition, the growth is 87.4% in experiment [7]; 101% in [8]; 87.8% in [9]; 78.3% in experiment [10]; 95.2% in experiment [11]; 101% in experiment [12]. Further, the growth in experiment [13] is 84.5%; in [14], 99.5%; in experiment [15], 90.6%; in [16], 98.4%; in experiment [17], 93.9%; in [18], 89%.

With `C=C(C)[C@@H]1CC[C@]2(CNCCO)CC[C@]3(C)[C@H](CC[C@@H]4[C@@]5(C)CCC(N)[C@@](C)(CO)[C@@H]5CC[C@]43C)[C@@H]12` (some centres undefined), the growth in experiment [1] was -19% (active); in experiment [2], 40%; in experiment [3], -11.4% (active); in experiment [4] it was 66.1%; in experiment [5] it was -47.4% (active); in experiment [6], 54.4%. Also, the growth in experiment [7] was 71.2%; in [8], 78.1%; in [9], -38.7% (active); in experiment [10] it was -45.1% (active); in [11], 10.7%; in [12] it was 63.8%. The growth was 46.2% in [13]; 75% in [14]; 61.6% in experiment [15]; -43.4% (active) in experiment [16]; 60.9% in experiment [17]; 83% in experiment [18].

As to `Cc1c(C(=O)O[C@H]2[C@@H]3[C@H](C)CC[C@H]3[C@]3(C)O[C@@]2(C2CCCCC2)C[C@H]3OC(=O)CO)ccc2ccccc12`, the growth in [1] was 40.3%; in [2], 41.8%; in experiment [3], -1.88% (active); in experiment [4], -11.7% (active); in [5] it was 59.8%; in [6], -36.4% (active). Also, the growth in experiment [7] was 0.73% (active); in [8], -76.6% (active); in [9], -4.66% (active); in experiment [10], -40.7% (active); in [11], 28.6%; in experiment [12] it was 61.1%. The growth in experiment [13] is 39.4%; in [14], 62.6%; in [15] it was 63.3%; in experiment [16] it was 29.3%; in [17], -29.6% (active); in experiment [18] it was 8.05% (active).

Turning to `CC(C)CCC[C@@H](C)[C@H]1CCC2C3=CCC4C(=O)C=CC(=O)C4C3CC[C@@]21C` (some centres undefined), the growth in experiment [1] was -16.4% (active); in experiment [2], -10% (active); in experiment [3], 20.1%; in experiment [4], -67.9% (active); in experiment [5], -36.6% (active); in experiment [6], 4.54% (active). For the same compound, the growth in experiment [7] is -56.3% (active); in experiment [8] it was -6.21% (active); in experiment [9] it was 17%; in experiment [19] it was 13.2%; in experiment [10] it was 8.72% (active); in experiment [11], 0.168% (active). For the same compound, the growth in [12] is 7.74% (active); in [13] it was -9.33% (active); in [14] it was 10.5%; in [15], -63.2% (active); in experiment [16], 2.72% (active); in experiment [17], 8.12% (active). Besides, the growth in [18] is 7.87% (active).

In the case of `CCCCCCN(CCCCCC)CC(O)c1cccc2ccc(Cl)cc12` (centres undefined), the growth is 46.6% in experiment [1]; 77.2% in [2]; 72.8% in [3]; 47.9% in experiment [4]; 79.2% in [5]; 50.8% in [6]. For the same compound, the growth in experiment [7] was 25.3%; in [8], 67.3%; in experiment [9], 67.6%; in [10], 31.2%; in [11], 93.8%; in experiment [12] it was 69.3%. In addition, the growth was 70% in [13]; 40.8% in experiment [15]; 63.2% in experiment [16]; 61.2% in experiment [17]; 66.9% in [18].

On to `Cc1nc2ccc(C(=O)NCc3cc(C(=O)O)c(C)o3)cc2nc1C`, for which the growth is 102% in experiment [1]; 105% in experiment [2]; 96.5% in experiment [3]; 82.8% in experiment [4]; 97.6% in experiment [5]; 99.4% in experiment [6]. Also, the growth in experiment [7] was 86.2%; in experiment [8] it was 106%; in experiment [9], 97.1%; in experiment [10], 108%; in experiment [11] it was 96.6%; in experiment [12] it was 99.7%. The growth in experiment [13] was 95.4%; in experiment [14], 80.2%; in experiment [15] it was 106%; in experiment [16], 101%; in experiment [17], 96.8%; in experiment [18] it was 106%.

As for `COc1cc(C(=O)Nc2cc(O)c(CC=C(C)C)c(O)c2)cc2c1O[C@]1(C)CC[C@@H](O)C(C)(C)[C@H]1C2`, the growth was 12.9% in experiment [1]; 36.6% in experiment [2]; 64.6% in experiment [3]; -1.4% (active) in experiment [4]; 33.2% in experiment [5]; 26.4% in experiment [6]. For the same compound, the growth was 9.89% (active) in experiment [7]; 16.7% in experiment [8]; -15.7% (active) in experiment [20]; 14.2% in experiment [19]; -24.3% (active) in experiment [10]; 53% in experiment [12]. For the same compound, the growth in experiment [13] is 58.6%; in experiment [14] it was 16.5%; in experiment [15], 61.1%; in [16] it was 27.7%; in experiment [17], 10.3%; in experiment [18] it was 81.3%.

As for `CC(C)OC(=O)NNC(=O)c1ccncc1`, the growth was 84.4% in experiment [1]; 106% in [2]; 100% in experiment [3]; 77.8% in experiment [4]; 103% in experiment [5]; 96% in experiment [6]. The growth in [7] was 94.4%; in experiment [8], 119%; in [9] it was 132%; in [19] it was 104%; in experiment [11] it was 99.1%; in [12] it was 98.5%. For the same compound, the growth was 101% in experiment [13]; 106% in experiment [14]; 98% in [15]; 93.4% in [16]; 106% in [17]; 109% in [18].
